# PubChem BioAssay AID893 (National Center for Advancing Translational Sciences (NCATS), 2007)
# “And” between values parts separate entries of the source, which are not always exact repeats. Equal values may be shown once. About 5,700 (7.6%) of roughly 75,000 compounds were called active. Inconclusive results (about 7%) are left out. Calls follow the shape of the dose curve; as a rule, active = well fitted inhibition curve with a large enough effect; inconclusive = small, poorly fitted or top-dose-only effect; inactive = no such curve, though single readings can be large or run the other way. Many of the other results were omitted from the sample, so actives are more common in it than they were.
# Target: 3-hydroxyacyl-CoA dehydrogenase type-2 (Homo sapiens) (UniProt Q99714)
# Assay: qHTS Assay for Inhibitors of HSD17B4, hydroxysteroid (17-beta) dehydrogenase 4; also: nearly all actives have a fitted effect of over 70% in size
# Conditions: recombinant HSD17B10, NADH fluorescence kinetic; series mostly up to 57.1 µM; activity change, negative = inhibition: at the top concentration
# Text: Assay Overview: NIH Molecular Libraries Screening Centers Network [MLSCN] NIH Chemical Genomics Center [NCGC] Structural Genomics Consortium [SGC] Grant number: None HADH2: Hydroxyacyl-Coenzyme A dehydrogenase, type II, was supplied by researchers at the Structural Genomics Consortium, Oxford University lab (PI Udo Oppermann). The mitochondrial enzyme 17-hydroxysteroid dehydrogenase type 10 (HSD17-10) previously classified as type II hydroxyacyl-CoA dehydrogenase (HADH2) catalyzes the NAD+ dependent oxidation of a variety of substrates including acyl-CoAs, androgens and neurosteroids as well as bile acids(Shafqat N, Marschall HU, Filling C, et al. Biochemical Journal. 2003;376(Pt 1):49-60). […] The enzyme was produced by E.coli fermentation as His-tagged recombinant for the purpose of X-ray structure determination, and had been mass-spectrometry characterized. Inhibition of HADH2 activity was screened by utilizing beta-hydroxybutyryl coenzyme A as an electron donor and NAD+ as an electron acceptor/cofactor. An increase in the fluorescence intensity due to conversion of NAD+ to NADH was used to measure the enzyme activity.
# Assay Protocol: Buffer: 100 mM Tris-HCl pH 9.0, containing 0.01 % Tween-20. Reagents/Controls: Buffer in columns 3 and 4 as negative control (no enzyme). Substrate/cofactor solution: 1 mM NAD+ and 90 uM beta-hydroxybutyryl coenzyme A (Sigma-Aldrich, St. Louis, MO) final concentrations dispensed throughout the plate. Enzyme: 20 nM HADH2 final concentration in columns 1, 2, 5-48. Column 1 is neutral (100% activity). Column 2 contained titration of apomorphine (Sigma-Aldrich, A 4393, PubChem CID 2215, top concentration 500 uM, then 1:2 dilution in duplicate) Assay Steps: Three uL of enzyme were dispensed to 1536-well Greiner black solid bottom plates. Compounds and controls (23 nL) were transferred via Kalypsys PinTool. The plates were incubated for 15 min at room temperature, and then 1 uL of substrate/cofactor solution was added to start the reaction. The plates were immediately transferred to and read every 30 seconds for 4 min on ViewLux High-throughput CCD imager (Perkin-Elmer) using 360 nm excitation and 450 nm emission fluorescence protocol. The fluorescence intensity difference between the last and the first time points was used to compute reaction progress.
# % is scaled to controls: 0 for no effect and ±100 for the full control effect; potency is read from the fitted curve at half-maximal effect.
SMILES,"activity change, negative = inhibition",Potency
COc1c(C)c2c(c(O)c1C/C=C(\C)CCC(=O)O)C(=O)OC2,–,12.6 µM (active) and 25.1 µM (active)
C#CCC(C(=O)OC)(C(=O)OC)C(C[N+](=O)[O-])c1ccccc1 (stereo unspecified),-8.6% [at 11.4 µM] (inactive),–
CCCc1[nH]nc2c1C(c1ccc(OC(=O)c3ccco3)cc1)C(C#N)=C(N)O2 (stereo unspecified),3.66% (inactive),–
O=C(O)C1CCN(S(=O)(=O)N2CCOCC2)CC1,12.1% (inactive),–
CCOc1cc(C2C(C(=O)OC)=CN(C3CCCC3)C=C2C(=O)OC)cc(Br)c1O,–,25.1 µM (active)
O=C(O)C(O)[C@@](O)(Cc1ccc(O)cc1)C(=O)O (stereo partly specified),-0.363% (inactive),–
NC[C@@H]1O[C@H](O[C@@H]2[C@H](O[C@@H]3O[C@H](CO)[C@@H](COC[C@H]4O[C@@H](CN)[C@@H](O)[C@@H](O)[C@@H]4N)[C@@H]3O)[C@@H](O)[C@@H](N)C[C@H]2N)[C@@H](N)[C@H](O)[C@@H]1O,1.86% [at 25.6 µM] (inactive),–
Cc1cnc(CNc2nc(-c3cccnc3)nc3ccccc23)cn1,-7.76% (inactive),–
COC(=O)[C@@H]1CC[C@H](C)[C@@H](c2ccc(C)cc2)N1C(=O)c1ccc(/C=N\O[C@@H](C)c2cn([C@H](CO)Cc3ccccc3)nn2)cc1,-0.702% [at 11.4 µM] (inactive) and -3.31% [at 11.4 µM] (inactive),–
COc1cc(-c2nc(S(=O)(=O)c3ccc(Cl)cc3)c(N(C)C)o2)cc(OC)c1OC,-6.36% (inactive),–
CCC1=C/C(=C\c2ccc3c(c2)OCO3)C(=O)S1,–,25.1 µM (active)
CCCC(NS(=O)(=O)c1ccc(OC)cc1)C(=O)O (stereo unspecified),13.1% (inactive),–
COc1ccc(CCN=C2SCC(=O)N2C)cc1OC,11.7% (inactive),–
COC(=O)CNS(=O)(=O)c1ccc(Cc2ccc(S(=O)(=O)NCC(=O)OC)cc2)cc1,3.44% (inactive),–
COCCNC(=O)COc1ccc(C)c(C)c1,9.62% (inactive),–
Nc1cc(=O)nc(SCc2ccccc2)n1Cc1ccco1,-1.73% (inactive),–
CCOC(=O)c1nc(-c2ccc3c(c2)OCO3)[nH]c1C,–,20 µM (active)
CCCCOc1ccc(-c2ncc(C(=O)OCC)c(N)n2)cc1,–,31.6 µM (active)
C[C@@H]1O[C@@H](OC[C@H]2O[C@@H](Oc3c(-c4cccc(O)c4O)oc4cc(O)cc(O)c4c3=O)[C@H](O)[C@@H](O)[C@@H]2O)[C@H](O)[C@H](O)[C@H]1O,-17.4% (inactive),–
CNc1cc(-c2c(C)noc2C)ncn1,18.4% (inactive),–
BrC1C(Br)C(Br)C(Br)C(Br)C1Br (stereo unspecified),-23.1% (inactive),–
CN(CCc1ccccn1)S(=O)(=O)c1ccc2c3c(cccc13)C(=O)N2,–,31.6 µM (active)
COc1ccc(N2C(=O)C3CCCN3C2c2cc(OC)c(OC)cc2OC)cc1 (stereo unspecified),3.49% (inactive),–
C=CCn1c(SCc2cc(C(=O)OC)c(C)o2)nnc1-c1ccncc1,-12.7% (inactive),–
Cc1ccc2c(c1)N(CCCC(=O)NCc1cccnc1)C(=O)CO2,-1.27% (inactive),–
Cc1ccc(C(CC(=O)O)Nc2nc(N3CCCCC3)nc(N3CCCCC3)n2)cc1 (stereo unspecified),-1.92% (inactive),–

SMILES,"activity change, negative = inhibition",Potency
CN(C)CCCNC(=O)c1ccc2[nH]c3ccccc3c2c1,–,20 µM (active)
O=C(Cn1nnc(-c2ccccc2)n1)NCc1ccc2c(c1)OCO2,-1.68% (inactive),–
COC(=O)[C@@H]1C[C@@]2(O)[C@@H](O)[C@@H](O)[C@@H](O)C[C@H]2N1Cc1ccc(C)s1,15% (inactive),–
CCOC(=O)CSc1nnc(CNc2ccc(F)cc2)o1,-11.8% (inactive),–
C[C@@H](c1ccccc1)N1C(=O)[C@H]2[C@H]3[C@H](O)[C@H](O)C/C(=N/OC[C@@H](O)COCc4ccco4)[C@@H]3CC[C@@H]2C1=O,1.97% [at 11.4 µM] (inactive),–
C/C=C1\C(=O)C[C@@H]2[C@@H]3CCC4=CC(=O)CC[C@@]4(C)[C@H]3CC[C@@]12C,-3.31% (inactive),–
N[C@@H](C(=O)O)c1ccc(P(=O)(O)O)cc1,-11.4% (inactive),–
COC(C)(C)[C@]12CC(O)(C(C)C)ON1[C@H]1CCCCC1N2O (stereo partly specified),8.36% (inactive),–
O=C(Cn1nc(Cc2cccnc2)c2ccccc2c1=O)NCC1CCCO1 (stereo unspecified),11.8% (inactive),–
CCOC(=O)c1cnc(-n2nc(C)cc2C)nc1-n1nc(C)cc1C,-10.5% (inactive),–
CCCn1c(SCC(=O)c2ccc3c(c2)OCCO3)nnc1C(C)C,-6.57% (inactive),–
CC(Sc1nc2ccccc2c(=O)n1Cc1ccco1)C(=O)c1ccccc1 (stereo unspecified),7.76% (inactive),–
O=C(O)c1cccc(S(=O)(=O)NCCO)c1,10% [at 11.4 µM] (inactive),–
COC(=O)Nc1c(C)n(C)n(-c2ccccc2)c1=O,-2.47% (inactive),–
CCC(=O)Oc1cccc(C(=O)Nc2ccc(-c3nnc(-c4ccco4)o3)cc2)c1,–,20 µM (active)
Cc1cc(C(F)(F)F)n2ncc(-c3ccccc3)c2n1,-6.73% (inactive),–
Cc1cc(C)nc(N2C(=O)CC(Cc3ccccc3)C2=O)n1 (stereo unspecified),12.1% (inactive),–
CNc1nc(-c2ccccc2OC)nc2ccccc12,-21.6% (inactive),–
COc1ccc(OCCCC(=O)Nc2nnc(C3CCCO3)s2)cc1 (stereo unspecified),-0.481% (inactive),–
Cc1occc1C(=O)Nc1cccc(Cn2cccn2)c1,6.22% (inactive),–
C[N+](C)(C)CCCCCNCC12CC3CC(CC(C3)C1)C2,3.87% (inactive),–
CC1CCN(C(=O)CSc2ccc3nnc(-c4cccc(F)c4)n3n2)CC1,-12.3% (inactive),–
Cc1ccc(-c2cc(C(F)(F)F)n3nc(C(=O)N4CCCC4)cc3n2)cc1,–,20 µM (active)
Cc1nc2ccccc2c(=O)n1CCCn1ccnc1,2.75% (inactive),–
O=C(Nc1ccncc1)c1c(F)cccc1F,-13.7% (inactive),–
